For 16 molecules, composite z-score and composite Z-score results are on record in PubChem BioAssay.

Molecules are shown by their SMILES. Calls of active or inactive are those of the source.

One assay has as its target Albumin (Bos taurus) (UniProt P02769). Description: bovine serum albumin binders on microarray, profiling panel, artefact control for SMM control protein annotation, biochemical, small-molecule microarray, Alexa647 label, 635/667 nm fluorescence (AID 1118).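 Further: score merges 667 nm emission intensity and signal-to-noise per printed compound spot.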 Particulars: BSA-A647 binding, fluorescence 635 nm, higher = more signal.
The nature of assay [1]: small-molecule microarray binders of probe aXIP, primary screen, biochemical, NeuroSMM set, 635/667 nm fluorescence (AID 1119).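 Further: probe is the protein aXip251-270 applied at 1 µg/mL to compound-printed slides; binding of probe to printed compounds measured as 667 nm fluorescence plus signal to noise.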 Particulars: higher = more signal, called active from +8 up or from −8 down.
Assay [2] in a line: small-molecule binders of probe aNOTCH3, primary screen, biochemical, small-molecule microarray, 635/667 nm fluorescence (AID 1120).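 Further: probe is a biotin-tagged antibody raised against NOTCH3 rather than NOTCH3 protein; score merges spot fluorescence near 667 nm with spot signal to noise.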 The settings on record: higher = more signal.
Assay [3] is described as follows: small-molecule binders of probe aNOTCH2, primary screen, biochemical, small-molecule microarray, 635/667 nm fluorescence (AID 1121).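 Further: score merges feature fluorescence read at 667 nm with its signal to noise.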 The settings on record: higher = more signal.
Assay [4] concerns the target Carbonic anhydrase 2 (Homo sapiens) (UniProt P00918). Nature of the assay: CAII small-molecule binders, profiling panel, biochemical, small-molecule microarray, Alexa647-labelled CAII (AID 1122). The settings on record: CAII-A647 binding fluorescence, higher = more signal.
Assay [5] is described as follows: COS7 lysate on small-molecule microarray, probe aHis, 635 nm (AID 1123).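 Further: z-score combines 667nm fluorescence intensity with signal-to-noise per printed compound spot.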 The settings on record: COS7 cell lysate, fluorescence, higher = more signal.
A short description of assay [6]: compound binding in COS7 lysate, probe aLAP1, primary screen, cell lysate, small-molecule microarray (AID 1124).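 Further: lysate comes from COS7 cells expressing LAP1 and is applied at 0.3 µg/mL; score merges spot fluorescence near 667 nm with signal-to-noise over triplicate slides.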 The settings on record: probe aLAP1, fluorescence, higher = more signal.
For a further assay, the system named is Sam68 (KHDRBS1). Nature of the assay: Sam68 small-molecule binders, primary screen, biochemical, small-molecule microarray, 635 nm fluorescence (AID 1125).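 Further: score merges 667 nm channel intensity with signal to noise over triplicate slides.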 The settings on record: small-molecule microarray binding, higher = more signal.
Assay [7] concerns Chordin-like protein 2 (CHRDL2). Description: CHRDL2 small-molecule binders, primary screen, biochemical, small-molecule microarray, 635 nm fluorescence (AID 1126).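 Further: printed compound slides probed with Chrdl2 protein at 4 µg/mL for 1 h at 4 C; score merges 667 nm emission intensity with signal to noise over three replicate slides.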 Particulars: small-molecule microarray binding, fluorescence 635 nm; higher = more signal.
The target of assay [8] is Concanavalin-A (Canavalia ensiformis) (UniProt P02866). Nature of the assay: ConA small-molecule binders, primary screen, artefact control for SMM control protein annotation, biochemical, small-molecule microarray, Alexa647 label, 635 nm (AID 1127).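 Further: z combines 667 nm emission intensity with signal-to-noise across three replicate slides.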 Particulars: ConA-A647 binding fluorescence, higher = more signal.
Concanavalin-A (Canavalia ensiformis), sequence (P02866 whole entry, looked up): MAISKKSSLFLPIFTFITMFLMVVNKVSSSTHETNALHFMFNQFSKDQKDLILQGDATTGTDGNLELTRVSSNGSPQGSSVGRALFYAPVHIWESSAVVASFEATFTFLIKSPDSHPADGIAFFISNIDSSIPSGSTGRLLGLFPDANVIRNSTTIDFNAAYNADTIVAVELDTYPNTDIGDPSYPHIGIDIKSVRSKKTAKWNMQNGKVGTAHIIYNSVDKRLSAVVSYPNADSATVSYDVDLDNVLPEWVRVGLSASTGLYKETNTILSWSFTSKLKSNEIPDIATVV

Albumin (Bos taurus), sequence (P02769 whole entry, looked up): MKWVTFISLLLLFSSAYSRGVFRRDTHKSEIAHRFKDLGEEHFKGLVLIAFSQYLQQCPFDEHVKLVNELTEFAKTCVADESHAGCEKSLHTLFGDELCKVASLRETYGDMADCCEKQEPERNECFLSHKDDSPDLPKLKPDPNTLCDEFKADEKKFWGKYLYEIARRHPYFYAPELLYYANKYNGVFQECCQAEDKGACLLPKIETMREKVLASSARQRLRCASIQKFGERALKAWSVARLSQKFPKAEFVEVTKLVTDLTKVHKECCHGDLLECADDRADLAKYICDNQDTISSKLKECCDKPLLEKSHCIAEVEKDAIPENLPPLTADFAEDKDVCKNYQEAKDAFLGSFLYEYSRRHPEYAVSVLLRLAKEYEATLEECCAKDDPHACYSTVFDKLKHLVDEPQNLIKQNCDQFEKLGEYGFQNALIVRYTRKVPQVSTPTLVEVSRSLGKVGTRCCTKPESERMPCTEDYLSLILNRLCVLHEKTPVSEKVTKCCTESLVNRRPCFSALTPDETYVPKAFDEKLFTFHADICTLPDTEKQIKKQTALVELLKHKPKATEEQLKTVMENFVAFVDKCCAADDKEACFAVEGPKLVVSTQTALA

`CCCCC(O)C1C=CC2C(=O)N(c3ccccc3)C(=O)C2N1Nc1ccc([N+](=O)[O-])cc1` (stereo not given): the composite z-score was 0.894 with Albumin (Bos taurus); 0.27 in assay [2]; -0.148 in assay [3]; 0.583 in assay [4]; 2.61 in [5]; 0.738 in [6]. In addition, the composite z-score with Sam68 (KHDRBS1) is 1.3; in assay [7] it was -0.0818; in [8] it was 1.02. Moreover, the composite Z-score in assay [1] was 0.312 (inactive).
Turning to `COC(=O)[C@@]1(Cc2ccccc2)[C@H]2c3cc(C(=O)N(C)C)n(CCSC(=N)N)c3C[C@H]2CN1C(=O)c1ccccc1`, the composite z-score in the assay with Albumin (Bos taurus) is -0.107; in assay [2], 0.0159; in assay [3] it was 0.0591; in [4] it was 0.877; in [5], 0.778; in [6] it was 1.63. For the same molecule, the figures for the composite z-score (in the assay on Sam68 (KHDRBS1); in assay [7]; in assay [8]) were -1.71, -0.721 and -1.36, respectively. Also, the composite Z-score in assay [1] was 1.22 (inactive).
For `CCOC(=O)C1=CC[C@@H](c2ccc(OC)cc2)N(S(=O)(=O)c2ccc(C)cc2)[C@H]1CC`, the composite z-score with Albumin (Bos taurus) was 0.894; in assay [2], 0.164; in [3], 0.0684; in assay [4] it was 0.579; in [5], 1.85; in assay [6] it was 0.133. For the same molecule, the figures for the composite z-score (in the assay with Sam68 (KHDRBS1); in assay [7]; in assay [8]) were 1.33, -0.483 and 1.07, respectively. Besides, the composite Z-score in assay [1] is -0.0608 (inactive).
Consider `COc1ccc([Si](C)(C)[C@H]2[C@H](CC(=O)N3Cc4ccccc4C[C@H]3CO)O[C@@]3(C(=O)N(C)c4c(Br)cc(C)cc43)[C@@H]2C)cc1`, for which the composite z-score was 0.238 with Albumin (Bos taurus); 0.0643 in assay [2]; -0.164 in assay [3]; 0.0971 in assay [4]; 0.787 in assay [5]; 0.152 in assay [6]. For the same molecule, the results for the composite z-score (with Sam68 (KHDRBS1); in assay [7]; in assay [8]) were 1.1, 0.7 and 1.06, respectively. In addition, the composite Z-score in assay [1] was 0.298 (inactive).
Take `C=CCN1C(=O)[C@@]2(O[C@@H](CCn3cc([C@H](O)c4ccccc4)nn3)[C@H]([Si](C)(C)c3ccc(OC)cc3)[C@H]2C)c2cc(N3C(=O)c4cccc5cccc3c45)ccc21`: the composite z-score with Albumin (Bos taurus) is 0.0345; in assay [2], -0.272; in assay [3], -0.223; in assay [4], 0.106; in assay [5], 0.436; in [6], 0.0703. Besides, the composite z-score in the assay with Sam68 (KHDRBS1) is -0.233; in assay [7], -1.02; in assay [8], 0.341. In [1], the composite Z-score is -0.212 (inactive).
On to `O=C(NCc1ccccc1)[C@@H]1c2ccccc2C(=O)N(Cc2cc(C(F)(F)F)cc(C(F)(F)F)c2)[C@H]1c1ccc(CO)cc1`, for which the composite z-score in the assay with Albumin (Bos taurus) was -0.432; in assay [2], 0.104; in assay [3] it was -0.008; in assay [4] it was 0.185; in assay [5] it was 1.55; in [6], 0.92. Also, the composite z-score in the assay with Sam68 (KHDRBS1) amounted to 1.3; in [7], 0.755; in assay [8], 0.609. The composite Z-score in [1] was -0.46 (inactive).
As for `CCCCC(O)C1C=CC2C(=O)N(c3ccccc3)C(=O)C2N1Nc1ccccc1` (stereo not given), the composite z-score in the assay with Albumin (Bos taurus) was 0.901; in assay [2], 0.0248; in assay [3], -0.0596; in assay [4], 0.0784; in [5], 2.59; in [6], -0.0672. Moreover, the values for the composite z-score (in the assay with Sam68 (KHDRBS1); in assay [7]; in assay [8]) were 0.576, -1.17 and 0.557, respectively. In assay [1], the composite Z-score is -0.539 (inactive).
With `COCCCNC(=O)[C@@]1(Sc2ccc(C)cc2)CC(=O)N(Cc2ccccc2C(F)(F)F)[C@@H]1c1ccc(CO)cc1I`, the composite z-score in the assay with Albumin (Bos taurus) was 0.474; in [2] it was -0.402; in assay [3], -0.121; in assay [4] it was 0.175; in assay [5], 1.08; in assay [6], 0.295. In addition, the composite z-score was 0.188 in the assay on Sam68 (KHDRBS1), -1.51 in assay [7] and -0.89 in assay [8]. In addition, the composite Z-score in assay [1] was -1.08 (inactive).
`CO[C@H]1O[C@H](CO)[C@@H](OC(=O)Nc2ccccc2)[C@H](OC(=O)Nc2ccccc2)[C@H]1OC(=O)Nc1ccccc1`: the composite z-score was 0.729 in the assay with Albumin (Bos taurus); -0.0918 in assay [2]; -0.0567 in [3]; 0.521 in assay [4]; 2.45 in [5]; 0.373 in [6]. In addition, the composite z-score in the assay with Sam68 (KHDRBS1) is 1.3; in [7] it was -0.0958; in [8], 1.15. The composite Z-score in assay [1] is -0.375 (inactive).
With `C=CC[C@@]1(C(=O)OC)N=C(c2ccc(OCCCO)cc2)O[C@@H]1c1ccccc1N=[N+]=[N-]`, the composite z-score with Albumin (Bos taurus) is -1.11; in assay [2], 0.477; in assay [3], 0.12; in [4], 0.475; in assay [5] it was 2.76; in assay [6] it was 0.568. The values for the composite z-score (in the assay on Sam68 (KHDRBS1); in assay [7]; in assay [8]) were 1.29, 1.33 and 0.896, respectively. In addition, the composite Z-score in assay [1] was 0.721 (inactive).
As to `COc1ccc([Si](C)(C)[C@H]2[C@H](CC(=O)N3Cc4ccccc4C[C@H]3CO)O[C@@]3(C(=O)N(C)c4ccccc43)[C@@H]2C)cc1`, the composite z-score with Albumin (Bos taurus) is 0.656; in [2] it was 0.163; in assay [3] it was -0.11; in assay [4], 0.686; in assay [5], 1.89; in assay [6], 0.941. Further, the composite z-score in the assay on Sam68 (KHDRBS1) came out at 1.28; in [7] it was 1.37; in assay [8] it was 1.01. Also, the composite Z-score in [1] is 0.673 (inactive).
For `COc1ccc(C(O)C2C=CC3C(=O)N(c4ccccc4)C(=O)C3N2Nc2ccc(C#N)cc2)cc1OCc1ccccc1` (stereo not given), the composite z-score in the assay with Albumin (Bos taurus) came out at 1.06; in assay [2], 0.291; in assay [3], 0.131; in assay [4], 0.634; in assay [5], 2.01; in [6] it was 1.17. In addition, the composite z-score with Sam68 (KHDRBS1) was 1.3; in assay [7], -0.333; in [8], 1.1. Also, the composite Z-score in [1] is -0.502 (inactive).
Consider `C=CCOC(=O)[C@@H]1[C@H]2C(=O)O[C@H](c3ccccc3)[C@H](c3ccccc3)N2[C@H](c2ccc(OCCOC(=O)[C@H]3C[C@H]4C(=O)NCC(=O)N4[C@H]3c3cccc(OCCO)c3)cc2)[C@@]12C(=O)Nc1ccc(I)cc12`, for which the composite z-score with Albumin (Bos taurus) is -0.735; in assay [2], -0.006; in assay [3], -0.06; in assay [4], 0.636; in assay [5], 1.96; in assay [6] it was 0.397. For the same molecule, the composite z-score in the assay with Sam68 (KHDRBS1) worked out at 1.3; in [7] it was 1.02; in [8] it was 1.19. Further, the composite Z-score in [1] is 0.614 (inactive).
As to `Cc1ccc(S[C@]2(C(=O)NCCCN(C)C)CC(=O)N(Cc3ccccc3C(F)(F)F)[C@@H]2c2ccc(CO)cc2I)cc1`, the composite z-score was 0.374 in the assay with Albumin (Bos taurus); -0.422 in assay [2]; 0.337 in assay [3]; 0.792 in [4]; 1.36 in [5]; 1.83 in assay [6]. Besides, the values for the composite z-score (in the assay with Sam68 (KHDRBS1); in [7]; in [8]) were 0.492, -0.532 and 0.0055, respectively. Further, the composite Z-score in assay [1] was -0.755 (inactive).
Turning to `COc1ccc(C(=O)Nc2cccc(CN3C(=O)[C@]4(O[C@H](CC(=O)N5Cc6ccccc6C[C@H]5CO)[C@@H]([Si](C)(C)c5ccc(OC)cc5)[C@@H]4C)c4ccccc43)c2)cc1`, the composite z-score was -0.513 in the assay with Albumin (Bos taurus); 0.0243 in assay [2]; -0.154 in [3]; 0.288 in [4]; 0.458 in assay [5]; 0.557 in assay [6]. Further, the values for the composite z-score (in the assay with Sam68 (KHDRBS1); in assay [7]; in assay [8]) were 1.29, 1.38 and 0.858, respectively. Besides, the composite Z-score in assay [1] is -0.222 (inactive).
Regarding `C=C(COC)/C(=C/C[C@@H](OC(C)=O)c1ccccc1OCCO)c1cnc2ccccc2c1`, the composite z-score in the assay with Albumin (Bos taurus) is -0.209; in assay [2] it was 0.199; in assay [3], -0.084; in assay [4], 0.776; in [5] it was 1.09; in assay [6], 0.542. In addition, the composite z-score was determined as 1.17 in the assay with Sam68 (KHDRBS1), 0.765 in assay [7] and 0.995 in assay [8]. In addition, in [1], the composite Z-score is 0.72 (inactive).
